The values below come from PubChem BioAssay AID372 (MTDP, 2006).

Among all 100,000 compounds or so, about 770 (0.77%) were called active. Many of the other results were omitted from the sample, so actives are more common in it than they were. A number with no mark means an inactive call. Cut-off read from the data, not from the text of the source: active = inhibition above about 50%; inactive = the rest.

In the test the target is Gag-Pol polyprotein (Human immunodeficiency virus type 1 group M subtype B (isolate HXB2)) (UniProt P04585). The test can be described thus: RNase H inhibition, HIV 1 Gag Pol polyprotein, FRET biochemical assay, screening (AID 372). The settings on record: HIV-1 RT RNase H, FRET RNA/DNA substrate fluorescence; at 10 µM; stronger effect = higher value.
Broadly, the inhibition is the percentage by which the read-out fell short of the control. Regarding `CCOC(=O)c1c(NC(=O)Cc2cccs2)sc(C(=O)Nc2cc(C(F)(F)F)ccc2Cl)c1C`, the inhibition was 16%. Then `O=C(/C=C\Nc1ccccn1)c1ccc(Cl)cc1`, with 9%; and `Cc1ccc(OCCOc2cccc(/C=C3\SC(=S)NC3=O)c2)c(C)c1`, with 40%. `Cc1cc(C)cc(N(CC(=O)NCCSCc2ccc(Cl)cc2)S(C)(=O)=O)c1`: the inhibition was 57% (active). Then `COc1cc(C(=O)NN2C(=O)/C(=C/c3ccc(OC)c(OC)c3)SC2=S)ccc1O`, with 61% (active); and `CC(=O)c1ccc(-n2c(C)ccc2C)cc1`, with 0%. The same measure for `Cc1nc(-c2ccccc2)sc1C(=O)Nc1ccc(-c2cn3ccccc3n2)cc1`: 6%. With `CC(c1ccccc1)N1C(=O)/C(=C/c2cccc([N+](=O)[O-])c2)SC1=S` (centres undefined), the inhibition is 11%. The same measure for `O=c1c(N=Nc2ccc(Br)cc2)c(O)n(-c2ccccc2)c(=O)n1-c1ccccc1`: 17%. Turning to `O=C(Nc1ncccc1Cl)C1CCCO1` (centres undefined), the inhibition was 18%.

On to `COc1ccc(C(=O)NC(=S)Nc2ccc3oc(-c4cccc(F)c4)nc3c2)cc1[N+](=O)[O-]`, for which the inhibition was 41%. Then `N#C/C(=C/c1cn(-c2ccccc2)nc1-c1cc2ccccc2oc1=O)C(N)=O`, with 8%; and `Cc1cccc(C)c1NC(=S)NC(=O)c1ccccc1`, with 7%. The same measure for `CCOC(=O)C1=C(C)N=c2s/c(=C\c3ccc(-c4cccc([N+](=O)[O-])c4)o3)c(=O)n2C1c1ccc(C)cc1` (centres undefined): 19%; for `N#C/C(=C/c1ccccc1OCc1ccccc1F)c1ccc([N+](=O)[O-])cc1`: 54% (active).

Turning to `CC(C)(Cc1ccc(O)cc1)NC(=O)Cc1ccccc1`, the inhibition was 6%. Then `COc1ccc(/C=C\C(=O)c2c(-c3ccccc3)c3cc(C)ccc3[nH]c2=O)cc1OC`, with 18%; and `Cc1cc(Cl)ccc1OCC(=O)Nc1cc(Cl)c(Cl)cc1Cl`, with 5%.

For `O=C1NC(=S)N(c2ccccc2F)C(=O)/C1=C/c1ccc(N2CCCC2)o1`, the inhibition is 14%. As for `O=C(CCc1ccccc1)Nc1sc2c(c1C(=O)O)CCCC2`, the inhibition is 4%. Then `O=C1c2ccccc2C(=O)N1CC(O)Cn1c2ccc(Br)cc2c2cc(Br)ccc21` (centres undefined), with 16%; and `CCOC(=O)C1=C(C)NC2=C(C(=O)CC(c3ccc(OC)cc3)C2)C1c1ccccc1OC(C)C` (centres undefined), with 1%; and `COC(=O)C1=C(C(=O)OC)SC2(S1)C(c1ccccc1)=CSC(C(=O)OC)=C2C(=O)OC`, with 54% (active). On to `Cc1ccc(C(=O)O)cc1NC(=O)C1CC=CCC1C(=O)O` (centres undefined), for which the inhibition is 10%.
